Measurements: PubChem BioAssay (Tox21)
Calls of active or inactive are those of the source. Entries that show only a call come without a potency. Calls come from the whole dose curve.

target: Acetylcholinesterase (Homo sapiens) (UniProt P22303); test: Acetylcholinesterase (AChE) small molecule antagonists: enzyme-based qHTS assay (AID 1347397); details: Potency: AChE enzyme activity inhibition; outcome: AChE enzyme activity inhibition; series mostly up to 115 µM; note: nearly all actives have a fitted effect of over 55% in size; note: potency is the fitted concentration of half-maximal effect
Sequence (P22303 whole entry, looked up): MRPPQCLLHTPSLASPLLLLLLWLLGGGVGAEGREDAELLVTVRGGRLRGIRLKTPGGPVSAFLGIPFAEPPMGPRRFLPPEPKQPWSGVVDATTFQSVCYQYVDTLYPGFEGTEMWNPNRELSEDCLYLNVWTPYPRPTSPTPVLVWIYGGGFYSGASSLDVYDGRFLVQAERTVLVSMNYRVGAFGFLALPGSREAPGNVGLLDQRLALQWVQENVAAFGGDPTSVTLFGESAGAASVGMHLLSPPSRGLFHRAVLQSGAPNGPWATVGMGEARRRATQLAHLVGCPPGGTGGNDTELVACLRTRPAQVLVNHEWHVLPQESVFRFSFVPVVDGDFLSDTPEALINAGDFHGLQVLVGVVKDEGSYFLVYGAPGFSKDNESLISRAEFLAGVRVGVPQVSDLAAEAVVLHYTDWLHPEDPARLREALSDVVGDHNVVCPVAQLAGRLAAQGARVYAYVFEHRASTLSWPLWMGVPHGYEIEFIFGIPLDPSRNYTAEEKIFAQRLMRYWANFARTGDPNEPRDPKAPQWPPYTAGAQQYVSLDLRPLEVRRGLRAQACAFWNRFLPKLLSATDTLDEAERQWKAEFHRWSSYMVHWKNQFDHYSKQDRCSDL
Outline: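 Absorbance-based detection of thiocholine with DTNB served as the read-out. Recombinant human AChE was exposed to compound for 30 min at RT before a 10 min RT incubation with acetylthiocholine.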

Row | SMILES | Potency
1 | CCCCCCCC/C=C\CCCCCCCC(=O)OCC | inactive
2 | CCO[C@H](Cc1ccc(OCCc2ccc(OS(C)(=O)=O)cc2)cc1)C(=O)O | inactive
3 | O=C(CCCN1CCN(c2ccc(F)cc2)CC1)NC1c2ccccc2CSc2ccccc21 (stereo not given) | inactive
4 | CCCCCCCCCCCCSCCOCCO | inactive
5 | FC(F)(F)C(F)(F)C(F)(F)C(F)(F)C(F)(F)C(F)(F)C(F)(F)C(F)(F)Br | inactive
6 | Brc1cc(Br)c(Oc2cc(Br)c(Br)cc2Br)cc1Br | inactive
7 | COc1ccc(/C=C/S(=O)(=O)NC(=O)c2ccc(C)cc2Cl)cc1 | inactive
8 | CCCOc1sc(C(=O)N2CCC(c3cc(CN)ccc3F)CC2)c(C)c1Br | 73 µM (active)
9 | Clc1ccc(C(Cn2ccnc2)OCc2ccc(Sc3ccccc3)cc2)c(Cl)c1 (stereo not given) | inactive
10 | COc1cc2c(Nc3ccc(Br)cc3F)ncnc2cc1OCC1CCN(C)CC1 | inactive
11 | Cc1onc(-c2c(Cl)cccc2Cl)c1C(=O)Cl | inactive
12 | NC/C=C/C(=O)O | inactive
13 | C[C@@H](O)[C@H]1C(=O)N2C(C(=O)O)=C(S[C@@H]3CN[C@H](CNS(N)(=O)=O)C3)[C@H](C)[C@H]12 | inactive
14 | COc1ccccc1N=Nc1c(S(=O)(=O)O)cc2cc(S(=O)(=O)O)cc(NC(C)=O)c2c1O | inactive
15 | O=[N+]([O-])c1ccc(O/N=C/c2cc(Br)c(O)c(Br)c2)c([N+](=O)[O-])c1 | inactive
16 | CCN(CC)C(C)CN1c2ccccc2Sc2ccccc21 (stereo not given) | inactive
17 | CC1(C)CCC(C)(C)c2cc(NC(=O)c3ccc(C(=O)O)cc3)ccc21 | inactive
18 | Cc1cc2c(cc1CC(=O)c1sccc1S(=O)(=O)Nc1onc(C)c1Cl)OCO2 | inactive
19 | CC(=O)c1cccnc1 | inactive
20 | CC(=O)N(c1onc(C)c1C)S(=O)(=O)c1ccc(N)cc1 | inactive

Row | SMILES | Potency
21 | Nc1cc(C(F)(F)F)ccc1S | inactive
22 | Cc1ccnc(N)c1 | inactive
23 | CCOC(=O)c1ccc(C#Cc2ccc3c(c2)C(C)(C)CCS3)nc1 | inactive
24 | CCN(CC)CCOc1ccccc1C(=O)CCc1ccccc1 | inactive
25 | CN1CC(=O)N2[C@H](c3ccc4c(c3)OCO4)c3[nH]c4ccccc4c3C[C@@H]2C1=O | inactive
26 | CO[C@@H]1[C@@H](O[C@@H]2O[C@H](C)[C@@H](O[C@H]3C[C@@](C)(O)[C@@H](O)[C@H](C)O3)[C@H](N(C)C)[C@H]2O)[C@@H](CC=O)C[C@@H](C)[C@@H](O[C@@H]2CC[C@H](N(C)C)[C@@H](C)O2)/C=C/C=C/C[C@@H](C)OC(=O)C[C@H]1OC(C)=O | inactive
27 | CNC(=O)c1c(I)c(NC(C)=O)c(I)c(C(=O)O)c1I | inactive
28 | CC1(COc2ccc(CC3SC(=O)NC3=O)cc2)CCCCC1 (stereo not given) | inactive
29 | CCCCN(CCCC)CC(O)c1cc(Cl)cc2c1-c1ccc(Cl)cc1/C2=C/c1ccc(Cl)cc1 (stereo not given) | inactive
30 | Cc1c(C)c2c(c(C)c1OC(=O)CCC(=O)OCCO)CC[C@@](C)(CCC[C@H](C)CCC[C@H](C)CCCC(C)C)O2 | inactive
31 | Cc1cc(-c2ccccc2)nnc1NCCN1CCOCC1 | inactive
32 | C=C(C)C(=O)OC1CC(C)CC(C)(C)C1 (stereo not given) | inactive
33 | Oc1ccc(C2CNCCc3c2cc(O)c(O)c3Cl)cc1 (stereo not given) | inactive
34 | CCN(CC)c1ccc(C=O)cc1 | inactive
35 | CN(C)[C@@H](CCOc1cccc2ccccc12)c1ccccc1 | inactive
36 | C(/C=C/C=C/Nc1ccccc1)=Nc1ccccc1 | inactive
37 | Cc1nc(-c2ccc(OCC(C)C)c(C#N)c2)sc1C(=O)O | inactive
38 | CSc1ccc(Oc2ccc(S(N)(=O)=O)cc2CN(C)C)cc1C | inactive
39 | NC(=O)c1ccc(N)cc1 | inactive
40 | Cc1oc(=O)oc1COC(=O)[C@@H]1N2C(=O)[C@@H](NC(=O)[C@H](N)c3ccccc3)[C@H]2SC1(C)C | inactive

target: Acetylcholinesterase (Homo sapiens) (UniProt P22303); test: Acetylcholinesterase (AChE) small molecule antagonists: enzyme-based qHTS assay with human liver microsomes (AID 1347399); details: Potency: qHTS inhibition; outcome: qHTS inhibition; series mostly up to 115 µM; note: nearly all actives have a fitted effect of over 60% in size
Outline: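 Recombinant human AChE (50 mU/mL in the enzyme mix) and human liver microsomes (0.25 mg/mL final) were preincubated with compound and NADPH (0.25 mg/mL final) for 30 min at 37 C. Acetylthiocholine/DTNB was then added; thiocholine was read colorimetrically after 10 min at room temperature.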

Row | SMILES | Potency
41 | CCCCCCCC/C=C\CCCCCCCC(=O)OCC | inactive
42 | CCO[C@H](Cc1ccc(OCCc2ccc(OS(C)(=O)=O)cc2)cc1)C(=O)O | inactive
43 | O=C(CCCN1CCN(c2ccc(F)cc2)CC1)NC1c2ccccc2CSc2ccccc21 (stereo not given) | inactive
44 | CCCCCCCCCCCCSCCOCCO | inactive
45 | FC(F)(F)C(F)(F)C(F)(F)C(F)(F)C(F)(F)C(F)(F)C(F)(F)C(F)(F)Br | inactive
46 | Brc1cc(Br)c(Oc2cc(Br)c(Br)cc2Br)cc1Br | inactive
47 | COc1ccc(/C=C/S(=O)(=O)NC(=O)c2ccc(C)cc2Cl)cc1 | inactive
48 | CCCOc1sc(C(=O)N2CCC(c3cc(CN)ccc3F)CC2)c(C)c1Br | inactive
49 | Clc1ccc(C(Cn2ccnc2)OCc2ccc(Sc3ccccc3)cc2)c(Cl)c1 (stereo not given) | inactive
50 | COc1cc2c(Nc3ccc(Br)cc3F)ncnc2cc1OCC1CCN(C)CC1 | inactive
51 | Cc1onc(-c2c(Cl)cccc2Cl)c1C(=O)Cl | inactive
52 | NC/C=C/C(=O)O | inactive
53 | C[C@@H](O)[C@H]1C(=O)N2C(C(=O)O)=C(S[C@@H]3CN[C@H](CNS(N)(=O)=O)C3)[C@H](C)[C@H]12 | inactive
54 | COc1ccccc1N=Nc1c(S(=O)(=O)O)cc2cc(S(=O)(=O)O)cc(NC(C)=O)c2c1O | inactive
55 | O=[N+]([O-])c1ccc(O/N=C/c2cc(Br)c(O)c(Br)c2)c([N+](=O)[O-])c1 | inactive
56 | CCN(CC)C(C)CN1c2ccccc2Sc2ccccc21 (stereo not given) | inactive
57 | CC1(C)CCC(C)(C)c2cc(NC(=O)c3ccc(C(=O)O)cc3)ccc21 | inactive
58 | Cc1cc2c(cc1CC(=O)c1sccc1S(=O)(=O)Nc1onc(C)c1Cl)OCO2 | inactive
59 | CC(=O)c1cccnc1 | inactive
60 | CC(=O)N(c1onc(C)c1C)S(=O)(=O)c1ccc(N)cc1 | inactive

Row | SMILES | Potency
61 | Nc1cc(C(F)(F)F)ccc1S | inactive
62 | Cc1ccnc(N)c1 | inactive
63 | CCOC(=O)c1ccc(C#Cc2ccc3c(c2)C(C)(C)CCS3)nc1 | inactive
64 | CCN(CC)CCOc1ccccc1C(=O)CCc1ccccc1 | inactive
65 | CN1CC(=O)N2[C@H](c3ccc4c(c3)OCO4)c3[nH]c4ccccc4c3C[C@@H]2C1=O | inactive
66 | CO[C@@H]1[C@@H](O[C@@H]2O[C@H](C)[C@@H](O[C@H]3C[C@@](C)(O)[C@@H](O)[C@H](C)O3)[C@H](N(C)C)[C@H]2O)[C@@H](CC=O)C[C@@H](C)[C@@H](O[C@@H]2CC[C@H](N(C)C)[C@@H](C)O2)/C=C/C=C/C[C@@H](C)OC(=O)C[C@H]1OC(C)=O | inactive
67 | CNC(=O)c1c(I)c(NC(C)=O)c(I)c(C(=O)O)c1I | inactive
68 | CC1(COc2ccc(CC3SC(=O)NC3=O)cc2)CCCCC1 (stereo not given) | inactive
69 | CCCCN(CCCC)CC(O)c1cc(Cl)cc2c1-c1ccc(Cl)cc1/C2=C/c1ccc(Cl)cc1 (stereo not given) | inactive
70 | Cc1c(C)c2c(c(C)c1OC(=O)CCC(=O)OCCO)CC[C@@](C)(CCC[C@H](C)CCC[C@H](C)CCCC(C)C)O2 | inactive
71 | Cc1cc(-c2ccccc2)nnc1NCCN1CCOCC1 | inactive
72 | C=C(C)C(=O)OC1CC(C)CC(C)(C)C1 (stereo not given) | inactive
73 | Oc1ccc(C2CNCCc3c2cc(O)c(O)c3Cl)cc1 (stereo not given) | inactive
74 | CCN(CC)c1ccc(C=O)cc1 | inactive
75 | CN(C)[C@@H](CCOc1cccc2ccccc12)c1ccccc1 | inactive
76 | C(/C=C/C=C/Nc1ccccc1)=Nc1ccccc1 | inactive
77 | Cc1nc(-c2ccc(OCC(C)C)c(C#N)c2)sc1C(=O)O | inactive
78 | CSc1ccc(Oc2ccc(S(N)(=O)=O)cc2CN(C)C)cc1C | inactive
79 | NC(=O)c1ccc(N)cc1 | inactive
80 | Cc1oc(=O)oc1COC(=O)[C@@H]1N2C(=O)[C@@H](NC(=O)[C@H](N)c3ccccc3)[C@H]2SC1(C)C | inactive
